High-throughput results deposited in PubChem BioAssay by National Center for Advancing Translational Sciences (NCATS).
DT40 TDP1 no CPT: qHTS for Inhibitors of human tyrosyl-DNA phosphodiesterase 1 (TDP1): qHTS in cells in absence of CPT | DT40 Tdp1-/- hTDP1 cells, no CPT, ATP luminescence, 48 h | 420,000 tested, 15% active | AID 686978, 2013 | Potency, µM (doses to about 46.2 µM), inactives show at the top dose activity change, negative = growth inhibition, usual class: inhibitors; also: potency is read from the fitted curve at half-maximal effect; nearly all actives have a fitted effect of over 55% in size
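Camptothecin absent (DMSO only). Human TDP1-complemented DT40 knockout cells, 400 cells/well, 37 °C for minimum 48 hr; ATP measured via CellTiter-Glo, 30 min dark incubation, luminescence.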
LDHA inh: qHTS assay for inhibitors of human lactate dehydrogenase; L-lactate dehydrogenase A chain (Homo sapiens), P00338; purified LDHA, NADH/diaphorase-resazurin fluorescence; active compounds read low; activity change, % (values are at about 110 or 230 µM); 480,000 tested, 0.15% active; AID 1347041, 2019; in the data active = activity change below about -30%; inconclusive = mostly about -25% to -30%;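 also: plate controls were DMSO wells for no effect and wells without enzyme for full effect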
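Human LDH5 (2 nM) was incubated with 0.06 mM NADH and 0.2 mM pyruvate for 5 min at room temperature in Tris pH 7.4. Remaining NADH was coupled through diaphorase/resazurin, and resorufin fluorescence was read at 0 and 20 min.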
RORgamma inh: qHTS for inhibitors of ROR gamma transcriptional activity. Nuclear receptor ROR-gamma (Mus musculus), P51450. Drosophila S2 Gal4-RORgamma UAS-luciferase reporter, 20 h. Potency, µM (titrated, usually from 53.6 µM), for inactives: top-dose activity change, negative = inhibition, actives largely listed as inhibitors. 310,000 tested, 5.4% active. AID 2551, 2010; also: potency is read from the fitted curve at half-maximal effect; nearly all actives have a fitted effect of over 60% in size
Target sequence (P51450 whole entry, looked up, the tested form may be a part): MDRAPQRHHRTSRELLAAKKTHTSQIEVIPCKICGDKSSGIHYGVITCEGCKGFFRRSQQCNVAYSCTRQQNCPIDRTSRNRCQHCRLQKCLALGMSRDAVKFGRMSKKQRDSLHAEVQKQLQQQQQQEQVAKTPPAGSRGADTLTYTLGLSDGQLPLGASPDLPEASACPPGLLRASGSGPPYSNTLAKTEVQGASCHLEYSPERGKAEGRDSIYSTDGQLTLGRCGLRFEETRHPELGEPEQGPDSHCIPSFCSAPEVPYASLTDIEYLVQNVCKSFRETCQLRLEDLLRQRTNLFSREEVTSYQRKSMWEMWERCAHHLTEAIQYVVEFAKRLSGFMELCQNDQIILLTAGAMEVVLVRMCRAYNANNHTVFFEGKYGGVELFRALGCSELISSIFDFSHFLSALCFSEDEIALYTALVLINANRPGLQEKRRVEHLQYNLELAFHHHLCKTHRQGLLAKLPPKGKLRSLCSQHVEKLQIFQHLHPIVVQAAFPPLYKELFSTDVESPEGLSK
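Stably transfected Drosophila Schneider cells are the test system, with ROR gamma fused to Gal4 and luciferase under UAS control; luminescence is read after 20 hr of 700 uM copper sulfate induction at ambient temperature.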
Gal4-VP16 FLuc: VP16 counterscreen qHTS for inhibitors of ROR gamma transcriptional activity; Potency, µM (doses to about 53.6 µM), inactives show at the top dose activity, negative = inhibition, hits mostly inhibitors; 310,000 tested, 3.5% active; Drosophila S2 Gal4-VP16 UAS-luciferase, luminescence, 20 h;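 also: Gal4-VP16 expression switched on by copper sulfate through the metallothionein promoter; potency is read from the fitted curve at half-maximal effect; nearly all actives have a fitted effect of over 50% in size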
IL-1B inflam inh: qHTS for Inhibitors of Inflammasome Signaling: IL-1-beta AlphaLISA Primary Screen. AID 743279, 2014. THP-1 LPS/ATP IL-1B secretion, AlphaLISA, 16 h; active compounds read low. activity change, % at 57.5 µM. 360,000 tested, 4.7% active; in the data active = activity change below about -50%; inconclusive = mostly about -30% to -49%
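Secreted IL-1B measured by AlphaLISA bead assay after 16 h compound exposure of THP-1 cells; compounds (final up to 57.5 uM) added 1 h before LPS (250 ng/mL) and ATP (1.25 mM) stimulation; lower signal means less secretion.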
DT40 TDP1 CPT: qHTS for Inhibitors of human tyrosyl-DNA phosphodiesterase 1 (TDP1): qHTS in cells in presence of CPT | chicken DT40 Tdp1-/-;hTDP1 cells + 20 nM CPT, ATP luminescence, 48 h | Potency, µM (doses to about 46.2 µM), inactives show top-dose activity change, negative = growth inhibition, hits mostly inhibitors | 420,000 tested, 12% active | AID 686979, 2013; also: potency is read from the fitted curve at half-maximal effect; nearly all actives have a fitted effect of over 55% in size
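Chicken DT40 Tdp1-/- cells complemented with human TDP1, 400 cells/well, exposed to compounds plus 20 nM camptothecin for at least 48 h at 37 C; viability read as ATP content by CellTiter-Glo luminescence.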
* hit, by the source's call; u = inconclusive; x = no result shown; [ ] = another dose, or the depositor's remark. In the library only some 18% were active in any assay of this set; here they are far more common. Unless noted, calls follow the shape of the dose curve; as a rule, active = well fitted curve in the direction sought with a large enough effect; inconclusive = small, poorly fitted or top-dose-only effect, or another doubt; inactive = no such curve, though single readings can be large; an effect the other way counts as inactive or inconclusive. Unless noted, % is scaled to controls: 0 for no effect and ±100 for the full control effect.

SMILES | DT40 TDP1 no CPT | LDHA inh | RORgamma inh | Gal4-VP16 FLuc | IL-1B inflam inh | DT40 TDP1 CPT
O=C(C1CC1)N1CCc2cc(S(=O)(=O)N(CCO)Cc3ccccc3)ccc21 | 23µM* | -2 | u | u | -8 | u
Cc1csc(NC(=O)c2cc3c(C)nn(Cc4ccccc4Cl)c3s2)n1 | 16µM* | 0 | u | u | 6 | u
C=CCc1c(C)nc(-c2ccccc2)nc1Nc1ccc(O)cc1 | 15µM* | 5 | -12% | -26% | -97* | u
CCOC(=O)C1Nc2ccc(C)cc2C2C=CCC12 (stereo unspecified) | 18µM* | 36 | x | x | -13 | u
O=S(=O)(c1cccs1)N1CCOc2ccc(COCc3cccc(F)c3)cc2C1 | x | 3 | x | x | x | x
COc1ccccc1C(=O)CSc1ccccc1Cl | x | 8 | x | x | x | x
CCOC(=O)COc1ccccc1/C=C\[N+](=O)[O-] | 1.6µM* | 2 | 16µM* | 3.5µM* | -100* | 2.6µM*
O=C(N/N=C/c1ccccc1O)C1(O)c2ccccc2-c2ccccc21 | 5.8µM* | 0 | 0.56µM* | 0.79µM* | 73 | 8.2µM*
COc1ccc(-c2cccc(C3CC=CC4C3C(=O)N(Cc3ccccc3)C4c3ccc4ccccc4c3)c2)cc1 (stereo unspecified) | 15µM* | -3 | 8% | -1% | 43 | 18µM*
COc1ccc2c(c1)cc(C(=O)Nc1cccc(C)c1C)n2C | x | 11 | x | x | x | x
CCOC(=O)NC(C)c1ccc(OC)cc1 (stereo unspecified) | x | 4 | x | x | x | x
COc1ccc(CCNC(=O)c2cc3c(s2)-c2ccccc2OC3)cc1OC | 12µM* | -3 | x | x | x | u
Cc1ccc(OCCNC(=O)CNC(=O)Cc2cccc3ccccc23)cc1 | -16% | 1 | x | x | x | -27%
COc1ccc(C2CC(=O)N(c3ccccc3)C3=C2C(=O)OC3)cc1 (stereo unspecified) | x | 0 | x | x | x | x
Cc1ccc(C)c(CN2C(=O)C(=O)c3ccccc32)c1 | 0.92µM* | 0 | x | x | x | 1.2µM*
Cc1cccc(-n2nc(C(=O)Nc3ccccc3)n3c(=O)cc(-c4ccccc4)nc23)c1 | 16µM* | -7 | -21% | -3% | -9 | u
O=C(Nc1ccc(NC(=O)c2cccnc2)cc1)c1ccccc1 | -8% | -7 | 1% | -5% | 2 | 2%
CN(Cc1ccc(C(=O)NCC(F)(F)F)cc1)C(=O)c1cc(F)cc(F)c1 | x | -5 | x | x | x | x
Cc1ccc(OCCN2C(=O)C(=O)c3cc(C)ccc32)cc1 | u | -2 | 40% | -7% | 120 | 0.92µM*
CNC(=S)N1N=C(c2ccc(Br)cc2)CC1c1ccc(N(C)C)cc1 (stereo unspecified) | u | -2 | u | 0% | -25 | u
CCCCCCN1C[C@@H](O)[C@H](n2cc(-c3ccc(F)cc3)nn2)C[C@@H]1c1ccccc1 | u | -14 | x | x | -16 | -29%
Fc1ccc(CNCCN2CCCC2)c(F)c1 | x | 0 | x | x | x | x
Cc1ccc(C)c(N2CCN(C(=O)c3ccc4c(Cl)c5c(nc4c3)CCCC5)CC2)c1 | u | -2 | x | x | x | 16µM*
COc1cc(/C=C/C(=O)OCC(=O)Nc2ccc3c(c2)OCCO3)ccc1O | 16µM* | -3 | 14% | -6% | 24 | u
O=C(NCc1ccccc1)C(c1ccc(F)cc1)N1CCN(c2ccccc2F)CC1 (stereo unspecified) | 12µM* | -4 | x | x | -21 | 9.2µM*
SMILES | DT40 TDP1 no CPT | LDHA inh | RORgamma inh | Gal4-VP16 FLuc | IL-1B inflam inh | DT40 TDP1 CPT
CCn1c(SCc2ccc(OC)c(F)c2)nc2ccccc2c1=O | -70% | 0 | -38% | 3% | -15 | u
Cc1cc(C(=O)Nc2nc(-c3ccccn3)cs2)ccc1[N+](=O)[O-] | 2.9µM* | 2 | 1.1µM* | 2.8µM* | 107 | 2.3µM*
O=C(COc1ccc(Cl)cc1Cl)NCc1ccco1 | -7% | -5 | u | -18% | -15 | -19%
COC(=O)c1ccc(N2CCN(S(=O)(=O)c3ccc(C)cc3)CC2)c([N+](=O)[O-])c1 | 21µM* | -15 | u | -11% | 8 | 18µM*
COc1ccc(-c2nnc(SCC(=O)Nc3cc(C)on3)n2C2CCCCC2)cc1 | x | -5 | x | x | x | x
COc1cccc(C2C=C(c3ccc(OC)cc3OC)Nc3nnnn32)c1 (stereo unspecified) | 16µM* | 2 | -13% | 0% | -5 | u
CC(C)Oc1cccc(Cn2cnc3c2c(=O)n(C)c(=O)n3C)c1 | x | -2 | x | x | x | x
Cc1nc(Nc2ccc(S(N)(=O)=O)cc2)sc1-c1ccccc1 | 18µM* | -9 | 42% | 11% | -80* | u
O=C1CC[C@H](OCc2ccccc2)CCN1[C@H](CSc1ccccc1)Cc1ccccc1 | u | 3 | u | u | -8 | -27%
Cn1c(=O)n(-c2ccc3c(c2)OCO3)c2nc(-c3ccc(Cl)cc3)nc(C(N)=O)c21 | u | -4 | x | x | x | 15%
Cc1ccc(C2(O)CN(c3ccccc3C)C3=[N+]2CCS3)cc1 (stereo unspecified) | 18µM* | -4 | -40% | u | 30 | 12µM*
CCN(CC)c1ccc2cc(NC(=O)CCC(=O)O)c(=O)oc2c1 | 1% | 9 | 0.79µM* | 1.3µM* | 74 | -4%
